# Results as given in PubChem BioAssay (NCI).
# This is part of a sample that, as a whole, favours compounds with a hit. Of some 83,000 tested, about 20% had one in any assay.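 Values shown are percent growth following 48 h exposure of cells in 96-well plates to a single concentration of compound; below 10 was considered active.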 A number with no mark means an inactive call. The source made the active and inactive calls.
# Test system: HL-60(TB) leukemia
# Test: NCI-60 one-dose screen, 48 h (100 = growth as untreated, 0 = no growth, -100 = all killed)
# Conditions: 10 µM unless noted
row,Structure (SMILES),growth
1,C=C1CCC2C3(C)COC(c4ccccc4)OC3CCC2(C)C1/C=C/C1=CCOC1=O (configuration not stated),0.949% (active)
2,COc1ccccc1C(=O)Nc1cccc(-c2cc(=O)c3c(OC)c(OC)c(OC)cc3o2)c1,57.7%
3,CCC(=O)c1c(C)[nH]c(C)c1C,92.8%
4,COc1ccc(Cn2cc(C(=O)N=Nc3c(O)[nH]c4c(C)cccc34)nn2)cc1,78.9%
5,O=C(NC(=S)NNC(=S)NNc1ccccc1)c1ccccc1,0.166% (active)
6,N#Cc1ccc(-c2ccc(COc3ccc(CC4SC(=O)NC4=O)cc3)cc2)cc1 (configuration not stated),70.5%
7,O=C1CCCC1[n+]1ccccc1 (configuration not stated),88.1%
8,CCC1(C)OC(=O)NC1=O (configuration not stated),112%
9,O=C(Nc1cccc2ccccc12)c1cc2ccccc2cc1O,9.13% (active)
10,CC(=O)Nc1ccc(S(=O)(=O)n2ccc(-c3ccc4c(c3)CCC(C)(C)O4)n2)cc1,91.9%
11,CCN1C(=O)/C(=C/C=C/N(C)c2ccccc2)SC1=S,78.2%
12,CCOc1ccc(Nc2ccnc3cc(Cl)ccc23)cc1,-25.6% (active)
13,OC1CSSC1Cn1cnc2c(Nc3ccc(F)c(Cl)c3)ncnc21 (configuration not stated),45.8%
14,COC1=C(OC)C(=O)C=CC1=O,60.8%
15,CCCCCCCCCCCCCC1=NC(C)(C)CN1C(C)C,-66.7% (active)
16,COc1cc(/C=C/C(=O)c2ccc(Oc3ncnc4ccccc34)cc2)cc(OC)c1OC,54.3%
17,O=CNc1ccc2c(c1)Cc1cc([N+](=O)[O-])ccc1-2,17.7%
